# Experimental data: ChEMBL document CHEMBL2218924, “A broad activity screen in support of a chemogenomic map for kinase signalling research and drug discovery” (Biochem J, 2013)
# Columns and labels:
# [1] = target: Insulin receptor (Homo sapiens) (UniProt P06213); details: at 10 µM
# [2] = target: T1, Tyrosine-protein kinase JAK3 (Homo sapiens) (UniProt P52333); details: at 10 µM
# T1 sequence (whole entry): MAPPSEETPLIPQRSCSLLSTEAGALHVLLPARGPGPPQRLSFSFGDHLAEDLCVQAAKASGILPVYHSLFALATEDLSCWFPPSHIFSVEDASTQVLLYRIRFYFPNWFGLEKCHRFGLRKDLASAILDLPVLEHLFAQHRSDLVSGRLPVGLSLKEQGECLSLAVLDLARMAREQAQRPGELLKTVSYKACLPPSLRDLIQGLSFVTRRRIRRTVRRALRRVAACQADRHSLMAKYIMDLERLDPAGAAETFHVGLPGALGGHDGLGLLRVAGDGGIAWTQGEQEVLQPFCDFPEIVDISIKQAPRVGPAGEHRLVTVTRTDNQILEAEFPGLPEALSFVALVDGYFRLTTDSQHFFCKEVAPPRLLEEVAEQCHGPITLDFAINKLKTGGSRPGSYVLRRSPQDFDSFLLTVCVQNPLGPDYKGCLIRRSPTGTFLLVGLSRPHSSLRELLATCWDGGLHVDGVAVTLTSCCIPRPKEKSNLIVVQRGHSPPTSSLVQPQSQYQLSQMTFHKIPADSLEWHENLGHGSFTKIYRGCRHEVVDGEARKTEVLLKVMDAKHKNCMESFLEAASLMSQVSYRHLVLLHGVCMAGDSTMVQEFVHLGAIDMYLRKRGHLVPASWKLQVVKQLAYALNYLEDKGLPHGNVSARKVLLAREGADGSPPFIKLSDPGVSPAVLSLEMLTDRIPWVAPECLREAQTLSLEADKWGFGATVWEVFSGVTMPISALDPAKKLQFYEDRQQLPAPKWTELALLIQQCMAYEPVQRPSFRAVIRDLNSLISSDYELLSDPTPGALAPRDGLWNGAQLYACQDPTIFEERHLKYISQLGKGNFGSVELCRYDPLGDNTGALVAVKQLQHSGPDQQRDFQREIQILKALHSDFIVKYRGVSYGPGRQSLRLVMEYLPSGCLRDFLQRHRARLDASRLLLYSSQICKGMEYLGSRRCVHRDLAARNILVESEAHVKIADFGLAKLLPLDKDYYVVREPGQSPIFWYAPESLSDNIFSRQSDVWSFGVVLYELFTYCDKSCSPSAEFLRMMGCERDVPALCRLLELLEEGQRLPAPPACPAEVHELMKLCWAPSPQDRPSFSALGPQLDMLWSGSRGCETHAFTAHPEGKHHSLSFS
# [3] = target: Mitogen-activated protein kinase 9 (Homo sapiens) (UniProt P45984); details: at 1 µM
# [4] = target: Mitogen-activated protein kinase 9 (Homo sapiens) (UniProt P45984); details: at 10 µM
# [5] = target: Mitogen-activated protein kinase 10 (Homo sapiens) (UniProt P53779); details: at 1 µM
# [6] = target: Insulin receptor (Homo sapiens) (UniProt P06213); details: at 1 µM
# [7] = target: Insulin receptor (Homo sapiens) (UniProt P06213); details: at 10 µM; remark: listed apart in the source
# [8] = target: Interleukin-1 receptor-associated kinase 1 (Homo sapiens) (UniProt P51617); details: at 1 µM
# [9] = target: Interleukin-1 receptor-associated kinase 1 (Homo sapiens) (UniProt P51617); details: at 10 µM
# [10] = target: T2, Interleukin-1 receptor-associated kinase 4 (Homo sapiens) (UniProt Q9NWZ3); details: at 1 µM
# T2 sequence (whole entry): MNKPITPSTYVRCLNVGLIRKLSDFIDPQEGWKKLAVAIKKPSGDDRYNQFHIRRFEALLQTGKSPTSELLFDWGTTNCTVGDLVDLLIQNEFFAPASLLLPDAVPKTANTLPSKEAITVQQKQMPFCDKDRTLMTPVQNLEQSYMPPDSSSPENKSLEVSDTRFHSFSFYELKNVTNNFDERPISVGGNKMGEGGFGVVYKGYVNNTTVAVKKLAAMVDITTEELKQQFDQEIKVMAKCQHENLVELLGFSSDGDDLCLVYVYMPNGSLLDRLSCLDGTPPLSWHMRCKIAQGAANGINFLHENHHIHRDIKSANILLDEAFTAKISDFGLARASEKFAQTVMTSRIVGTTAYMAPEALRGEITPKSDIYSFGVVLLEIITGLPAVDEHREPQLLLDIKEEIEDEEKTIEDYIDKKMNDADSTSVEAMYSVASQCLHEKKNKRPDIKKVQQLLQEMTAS
# [11] = target: T2, Interleukin-1 receptor-associated kinase 4 (Homo sapiens); details: at 10 µM
# [12] = target: Insulin receptor-related protein (Homo sapiens) (UniProt P14616); details: at 1 µM
# [13] = target: Insulin receptor-related protein (Homo sapiens) (UniProt P14616); details: at 10 µM
# [14] = target: T3, Tyrosine-protein kinase ITK/TSK (Homo sapiens) (UniProt Q08881); details: at 1 µM
# T3 sequence (whole entry): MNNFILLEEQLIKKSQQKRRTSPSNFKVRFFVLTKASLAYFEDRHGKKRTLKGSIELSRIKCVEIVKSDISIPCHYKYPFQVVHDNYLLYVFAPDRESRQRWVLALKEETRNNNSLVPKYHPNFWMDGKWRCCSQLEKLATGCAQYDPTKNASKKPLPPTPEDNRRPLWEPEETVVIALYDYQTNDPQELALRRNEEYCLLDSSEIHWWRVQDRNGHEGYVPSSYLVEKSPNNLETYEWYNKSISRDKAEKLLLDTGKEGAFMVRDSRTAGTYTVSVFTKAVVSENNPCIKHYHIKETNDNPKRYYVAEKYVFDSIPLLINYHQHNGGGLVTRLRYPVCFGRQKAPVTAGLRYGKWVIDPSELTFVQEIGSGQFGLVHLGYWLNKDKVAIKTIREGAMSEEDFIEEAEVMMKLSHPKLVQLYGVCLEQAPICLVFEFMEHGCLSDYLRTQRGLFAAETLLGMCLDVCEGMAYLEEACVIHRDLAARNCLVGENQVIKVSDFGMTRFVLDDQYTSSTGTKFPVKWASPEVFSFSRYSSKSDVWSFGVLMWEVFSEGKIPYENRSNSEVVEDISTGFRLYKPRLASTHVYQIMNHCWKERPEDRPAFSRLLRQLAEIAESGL
# [15] = target: T3, Tyrosine-protein kinase ITK/TSK (Homo sapiens); details: at 10 µM
# [16] = target: Tyrosine-protein kinase JAK2 (Homo sapiens) (UniProt O60674); details: at 1 µM
# [17] = target: Tyrosine-protein kinase JAK2 (Homo sapiens) (UniProt O60674); details: at 10 µM
# [18] = target: T1, Tyrosine-protein kinase JAK3 (Homo sapiens); details: at 1 µM
# [19] = target: Mitogen-activated protein kinase 8 (Homo sapiens) (UniProt P45983); details: at 1 µM
# [20] = target: Mitogen-activated protein kinase 8 (Homo sapiens) (UniProt P45983); details: at 10 µM
# Sequence of Insulin receptor-related protein (Homo sapiens) (P14616 27-742 limits assumed): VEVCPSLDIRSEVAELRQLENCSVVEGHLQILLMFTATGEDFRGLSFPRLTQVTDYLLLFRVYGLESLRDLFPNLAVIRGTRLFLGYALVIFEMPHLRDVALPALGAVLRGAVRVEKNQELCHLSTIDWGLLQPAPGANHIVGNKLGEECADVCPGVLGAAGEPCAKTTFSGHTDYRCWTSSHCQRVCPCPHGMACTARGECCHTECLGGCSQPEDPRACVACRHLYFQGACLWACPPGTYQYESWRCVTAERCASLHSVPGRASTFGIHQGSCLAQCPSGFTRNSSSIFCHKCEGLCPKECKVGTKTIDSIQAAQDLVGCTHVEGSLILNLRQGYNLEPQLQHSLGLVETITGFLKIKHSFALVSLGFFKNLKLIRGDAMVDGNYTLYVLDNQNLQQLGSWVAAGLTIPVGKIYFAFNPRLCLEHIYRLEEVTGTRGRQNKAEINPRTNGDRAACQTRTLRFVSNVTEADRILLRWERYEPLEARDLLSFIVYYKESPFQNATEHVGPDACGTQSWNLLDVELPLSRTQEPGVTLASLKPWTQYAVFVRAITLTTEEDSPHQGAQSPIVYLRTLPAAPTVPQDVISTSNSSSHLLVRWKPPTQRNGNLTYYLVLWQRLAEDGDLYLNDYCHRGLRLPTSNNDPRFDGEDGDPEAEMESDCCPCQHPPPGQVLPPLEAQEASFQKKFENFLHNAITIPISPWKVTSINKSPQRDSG
# Sequence of Insulin receptor-related protein (Homo sapiens) (P14616 747-1297 limits assumed): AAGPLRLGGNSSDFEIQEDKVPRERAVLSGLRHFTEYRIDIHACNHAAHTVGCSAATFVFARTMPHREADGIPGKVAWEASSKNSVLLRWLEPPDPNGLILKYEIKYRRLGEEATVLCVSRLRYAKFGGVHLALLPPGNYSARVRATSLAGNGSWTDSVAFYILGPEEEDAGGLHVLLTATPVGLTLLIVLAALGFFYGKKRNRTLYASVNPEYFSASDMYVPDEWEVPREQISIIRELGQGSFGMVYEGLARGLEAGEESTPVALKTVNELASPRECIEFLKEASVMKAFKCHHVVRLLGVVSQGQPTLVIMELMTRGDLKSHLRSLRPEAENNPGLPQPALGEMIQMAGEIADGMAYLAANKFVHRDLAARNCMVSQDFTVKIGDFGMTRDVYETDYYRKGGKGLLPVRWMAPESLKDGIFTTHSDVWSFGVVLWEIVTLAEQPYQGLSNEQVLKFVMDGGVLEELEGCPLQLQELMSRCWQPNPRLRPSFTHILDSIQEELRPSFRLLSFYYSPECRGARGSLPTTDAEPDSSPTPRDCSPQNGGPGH
# Sequence of Insulin receptor (Homo sapiens) (P06213 28-758 limits assumed): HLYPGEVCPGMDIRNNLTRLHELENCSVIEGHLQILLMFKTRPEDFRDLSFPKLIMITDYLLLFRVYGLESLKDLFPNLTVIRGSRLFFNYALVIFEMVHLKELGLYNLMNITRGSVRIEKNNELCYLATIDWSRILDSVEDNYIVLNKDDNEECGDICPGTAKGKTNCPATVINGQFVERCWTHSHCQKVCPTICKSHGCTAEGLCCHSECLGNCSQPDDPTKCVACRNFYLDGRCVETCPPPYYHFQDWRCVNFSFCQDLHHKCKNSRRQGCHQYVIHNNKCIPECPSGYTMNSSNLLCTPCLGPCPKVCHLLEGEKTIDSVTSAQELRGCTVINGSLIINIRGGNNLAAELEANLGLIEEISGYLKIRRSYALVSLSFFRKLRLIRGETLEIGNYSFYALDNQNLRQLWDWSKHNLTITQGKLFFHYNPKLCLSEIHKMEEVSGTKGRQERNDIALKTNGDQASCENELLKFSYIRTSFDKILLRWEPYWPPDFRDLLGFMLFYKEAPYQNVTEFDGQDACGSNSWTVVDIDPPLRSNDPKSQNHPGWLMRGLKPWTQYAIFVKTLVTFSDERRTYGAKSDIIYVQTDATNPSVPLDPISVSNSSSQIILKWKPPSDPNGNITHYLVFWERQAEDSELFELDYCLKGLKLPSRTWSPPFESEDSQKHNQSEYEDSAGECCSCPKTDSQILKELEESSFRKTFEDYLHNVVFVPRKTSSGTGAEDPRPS
# Sequence of Insulin receptor (Homo sapiens) (P06213 763-1382 limits assumed): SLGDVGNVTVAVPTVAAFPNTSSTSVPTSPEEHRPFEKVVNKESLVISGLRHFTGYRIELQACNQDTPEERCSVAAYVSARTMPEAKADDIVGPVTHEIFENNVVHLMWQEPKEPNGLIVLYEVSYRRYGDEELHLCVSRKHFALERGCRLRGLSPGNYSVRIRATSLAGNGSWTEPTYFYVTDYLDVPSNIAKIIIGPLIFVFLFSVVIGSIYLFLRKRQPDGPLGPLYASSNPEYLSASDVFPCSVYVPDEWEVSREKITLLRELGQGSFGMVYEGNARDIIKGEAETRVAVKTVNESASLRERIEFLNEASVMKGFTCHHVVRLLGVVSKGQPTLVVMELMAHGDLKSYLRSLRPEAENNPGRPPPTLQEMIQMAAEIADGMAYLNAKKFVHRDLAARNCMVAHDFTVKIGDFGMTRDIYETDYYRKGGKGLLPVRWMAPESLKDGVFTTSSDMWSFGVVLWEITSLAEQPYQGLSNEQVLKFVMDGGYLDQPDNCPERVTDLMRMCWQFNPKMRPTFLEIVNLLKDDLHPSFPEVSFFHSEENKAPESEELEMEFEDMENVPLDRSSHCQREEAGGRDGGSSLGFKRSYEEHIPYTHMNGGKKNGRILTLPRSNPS
# Sequence of Mitogen-activated protein kinase 10 (Homo sapiens) (P53779 whole entry): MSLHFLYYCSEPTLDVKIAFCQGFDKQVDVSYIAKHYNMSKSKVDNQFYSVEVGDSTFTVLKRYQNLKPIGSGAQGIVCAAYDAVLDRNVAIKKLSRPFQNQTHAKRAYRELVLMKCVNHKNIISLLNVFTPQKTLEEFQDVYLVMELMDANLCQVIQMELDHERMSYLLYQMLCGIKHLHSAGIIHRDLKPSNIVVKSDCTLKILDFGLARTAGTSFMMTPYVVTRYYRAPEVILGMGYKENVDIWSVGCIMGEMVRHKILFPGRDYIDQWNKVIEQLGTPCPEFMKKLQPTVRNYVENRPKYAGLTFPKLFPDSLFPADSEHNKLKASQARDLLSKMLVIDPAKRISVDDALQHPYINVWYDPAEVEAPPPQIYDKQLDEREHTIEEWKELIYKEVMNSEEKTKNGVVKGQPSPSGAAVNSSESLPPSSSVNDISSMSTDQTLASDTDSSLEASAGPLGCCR
# Sequence of Tyrosine-protein kinase JAK2 (Homo sapiens) (O60674 whole entry): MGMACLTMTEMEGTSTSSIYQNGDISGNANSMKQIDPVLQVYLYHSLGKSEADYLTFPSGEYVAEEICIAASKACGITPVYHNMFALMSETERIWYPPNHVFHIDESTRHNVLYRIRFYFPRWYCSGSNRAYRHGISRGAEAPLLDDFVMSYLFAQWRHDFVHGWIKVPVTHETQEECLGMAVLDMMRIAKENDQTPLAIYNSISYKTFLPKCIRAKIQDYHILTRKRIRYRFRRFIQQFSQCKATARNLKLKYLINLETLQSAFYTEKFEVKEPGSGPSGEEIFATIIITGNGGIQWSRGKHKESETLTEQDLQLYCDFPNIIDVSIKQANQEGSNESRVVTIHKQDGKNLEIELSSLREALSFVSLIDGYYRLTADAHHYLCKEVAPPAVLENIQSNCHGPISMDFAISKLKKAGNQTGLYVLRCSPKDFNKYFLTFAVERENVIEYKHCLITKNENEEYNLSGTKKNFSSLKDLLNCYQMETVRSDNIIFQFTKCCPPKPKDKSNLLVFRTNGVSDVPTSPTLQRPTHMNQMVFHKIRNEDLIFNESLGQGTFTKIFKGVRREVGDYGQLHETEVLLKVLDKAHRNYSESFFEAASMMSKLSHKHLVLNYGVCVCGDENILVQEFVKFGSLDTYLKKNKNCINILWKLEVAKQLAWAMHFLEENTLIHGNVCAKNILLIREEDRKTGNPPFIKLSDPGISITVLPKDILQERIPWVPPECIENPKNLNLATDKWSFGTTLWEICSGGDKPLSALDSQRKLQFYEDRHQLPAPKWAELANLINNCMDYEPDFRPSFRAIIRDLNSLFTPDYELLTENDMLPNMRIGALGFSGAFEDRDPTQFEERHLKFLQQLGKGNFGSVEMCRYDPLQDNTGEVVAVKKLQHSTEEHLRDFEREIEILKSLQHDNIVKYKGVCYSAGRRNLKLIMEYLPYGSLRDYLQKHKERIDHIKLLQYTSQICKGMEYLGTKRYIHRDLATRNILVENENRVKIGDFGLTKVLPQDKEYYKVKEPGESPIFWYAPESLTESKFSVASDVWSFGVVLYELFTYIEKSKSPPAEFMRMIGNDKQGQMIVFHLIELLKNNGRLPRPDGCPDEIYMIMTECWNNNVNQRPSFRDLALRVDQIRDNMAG
# Sequence of Mitogen-activated protein kinase 9 (Homo sapiens) (P45984 whole entry, looked up): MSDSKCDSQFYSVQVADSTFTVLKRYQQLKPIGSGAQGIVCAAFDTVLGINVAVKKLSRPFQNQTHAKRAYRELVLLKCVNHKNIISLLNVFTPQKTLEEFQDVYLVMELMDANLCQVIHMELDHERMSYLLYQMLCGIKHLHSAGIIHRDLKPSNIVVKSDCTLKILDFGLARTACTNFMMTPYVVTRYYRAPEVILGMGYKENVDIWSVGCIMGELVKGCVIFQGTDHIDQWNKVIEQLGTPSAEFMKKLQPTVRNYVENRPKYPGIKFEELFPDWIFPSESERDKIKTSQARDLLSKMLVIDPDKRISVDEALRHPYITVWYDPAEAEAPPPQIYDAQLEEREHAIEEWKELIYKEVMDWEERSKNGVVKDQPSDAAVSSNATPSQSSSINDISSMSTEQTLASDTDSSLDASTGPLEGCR
smiles,measurement,setting,value
CN([C@@H](Cc1ccc(OS(=O)(=O)c2cccc3cnccc23)cc1)C(=O)N1CCN(c2ccccc2)CC1)S(=O)(=O)c1cccc2cnccc12,residual activity,[1],84%
same,residual activity,[2],83%
same,residual activity,[3],114%
same,residual activity,[4],114%
same,residual activity,[5],76%
CCN(CC)CCNC(=O)c1c(C)[nH]c(/C=C2\C(=O)Nc3ccc(Cl)cc32)c1C,residual activity,[1],6%
same,residual activity,[6],8%
same,residual activity,[7],0%
same,residual activity,[8],9%
same,residual activity,[9],0%
same,residual activity,[10],22%
same,residual activity,[11],7%
same,residual activity,[12],13%
same,residual activity,[13],0%
same,residual activity,[14],21%
same,residual activity,[15],2%
same,residual activity,[16],72%
same,residual activity,[17],20%
same,residual activity,[18],62%
same,residual activity,[2],16%
same,residual activity,[19],97%
same,residual activity,[20],82%
same,residual activity,[5],80%
O=c1cc(N2CCOCC2)oc2c1ccc1ccccc12,residual activity,[1],91%
same,residual activity,[6],103%
same,residual activity,[7],97%
same,residual activity,[8],83%
same,residual activity,[9],88%
same,residual activity,[10],96%
same,residual activity,[11],88%
same,residual activity,[13],98%
same,residual activity,[14],96%
same,residual activity,[15],94%
same,residual activity,[18],100%
same,residual activity,[2],108%
same,residual activity,[19],103%
same,residual activity,[20],87%
same,residual activity,[3],110%
same,residual activity,[4],97%
O=C(NC(NC(=S)Nc1ccc(F)c([N+](=O)[O-])c1)C(Cl)(Cl)Cl)C(c1ccccc1)c1ccccc1 (configuration not stated),residual activity,[1],96%
same,residual activity,[6],98%
same,residual activity,[7],93%
same,residual activity,[12],126%
same,residual activity,[2],78%
same,residual activity,[20],102%
same,residual activity,[5],92%
CC(C)c1nn(-c2c(Cl)cccc2Cl)c2nc(Cc3ccc(OCCO)cc3)[nH]c(=O)c12,residual activity,[6],102%
same,residual activity,[7],99%
same,residual activity,[8],103%
same,residual activity,[9],84%
same,residual activity,[10],104%
same,residual activity,[11],91%
same,residual activity,[14],98%
same,residual activity,[15],96%
same,residual activity,[16],85%
same,residual activity,[17],100%
same,residual activity,[18],103%
same,residual activity,[2],106%
same,residual activity,[20],94%
same,residual activity,[3],99%
same,residual activity,[4],86%
same,residual activity,[5],81%
COc1ccc2c(c1)c(C1=C(c3c[nH]c4ccccc34)C(=O)NC1=O)cn2CCCN(C)C,residual activity,[1],73%
same,residual activity,[6],97%
same,residual activity,[7],71%
same,residual activity,[8],81%
same,residual activity,[9],75%
same,residual activity,[12],122%
same,residual activity,[13],67%
same,residual activity,[14],101%
same,residual activity,[15],79%
same,residual activity,[16],114%
same,residual activity,[17],81%
same,residual activity,[18],102%
same,residual activity,[2],50%
same,residual activity,[19],104%
same,residual activity,[20],57%
same,residual activity,[3],111%
same,residual activity,[5],74%
CCCC(=O)Oc1ccc2[nH]c(C(=O)c3cc4ccccc4[nH]3)cc2c1,residual activity,[1],77%
same,residual activity,[6],90%
same,residual activity,[7],89%
same,residual activity,[8],85%
same,residual activity,[9],69%
same,residual activity,[12],134%
same,residual activity,[13],80%
same,residual activity,[14],105%
same,residual activity,[15],101%
same,residual activity,[16],103%
same,residual activity,[17],100%
same,residual activity,[19],94%
same,residual activity,[20],81%
same,residual activity,[4],89%
same,residual activity,[5],69%
O=C1Cc2c([nH]c3ccc([N+](=O)[O-])cc23)-c2ccccc2N1,residual activity,[17],106%
same,residual activity,[18],101%
same,residual activity,[2],101%
same,residual activity,[19],109%
same,residual activity,[3],104%
same,residual activity,[4],101%
same,residual activity,[5],70%
O=c1cc(N2CCOCC2)oc2c(-c3ccccc3)cccc12,residual activity,[13],75%
same,residual activity,[20],79%
same,residual activity,[5],70%
CCCCc1c(-c2ccc(O)cc2)[nH]c2nccnc12,residual activity,[8],52%
same,residual activity,[9],53%
same,residual activity,[10],71%
same,residual activity,[11],26%
same,residual activity,[14],93%
same,residual activity,[15],38%
same,residual activity,[16],62%
same,residual activity,[17],63%
same,residual activity,[18],80%
same,residual activity,[2],26%
same,residual activity,[3],97%
same,residual activity,[4],98%
same,residual activity,[5],56%
O=S(=O)(NCCNC/C=C/c1ccc(Br)cc1)c1cccc2cnccc12,residual activity,[9],75%
same,residual activity,[15],100%
COc1ccc(COc2ccc(Cc3cnc(N)nc3N)cc2OC)cc1,residual activity,[8],76%
same,residual activity,[9],67%
same,residual activity,[12],137%
same,residual activity,[13],82%
same,residual activity,[14],100%
same,residual activity,[15],99%
O=c1c(-c2ccc(F)cc2)c(-c2ccncc2)[nH]n1-c1ccc(Cl)cc1,residual activity,[3],7%
same,residual activity,[4],-10%
same,residual activity,[5],-2%
COc1ccc(-c2cnc3c(-c4ccsc4)cnn3c2)cc1,residual activity,[8],98%
same,residual activity,[9],84%
same,residual activity,[10],124%
same,residual activity,[11],94%
same,residual activity,[2],92%
same,residual activity,[3],100%
same,residual activity,[4],100%
same,residual activity,[5],88%
Fc1ccc(-c2nc3n(c2-c2ccncc2)CCS3)cc1,residual activity,[12],128%
same,residual activity,[16],99%
same,residual activity,[17],100%
same,residual activity,[20],81%
same,residual activity,[3],73%
same,residual activity,[4],20%
same,residual activity,[5],14%
COc1ccc(CNC(=O)Nc2ncc([N+](=O)[O-])s2)cc1,residual activity,[9],103%
same,residual activity,[10],72%
same,residual activity,[11],78%
same,residual activity,[5],65%
COc1ccc(Cl)cc1NC(=O)Nc1cc(C)nc2ccccc12,residual activity,[8],96%
same,residual activity,[9],100%
same,residual activity,[16],124%
same,residual activity,[17],155%
same,residual activity,[2],145%
same,residual activity,[5],85%
Cc1cc(C)c(/C=C2\C(=O)Nc3ccccc32)[nH]1,residual activity,[8],76%
same,residual activity,[9],75%
same,residual activity,[10],39%
same,residual activity,[11],13%
same,residual activity,[12],65%
same,residual activity,[13],3%
same,residual activity,[3],102%
same,residual activity,[4],101%
CCOc1nc(NC(=O)Cc2cc(OC)ccc2OC)cc(N)c1C#N,residual activity,[10],81%
same,residual activity,[11],81%
same,residual activity,[19],-16%
same,residual activity,[20],-6%
same,residual activity,[3],-1%
same,residual activity,[4],-11%
same,residual activity,[5],-2%
CC(C)N(CCC(=O)c1ccc2ccccc2c1)Cc1ccccc1,residual activity,[8],83%
same,residual activity,[9],77%
same,residual activity,[12],131%
same,residual activity,[13],82%
same,residual activity,[18],78%
same,residual activity,[2],45%
same,residual activity,[20],57%
same,residual activity,[4],86%
same,residual activity,[5],80%
